Source: PubChem BioAssay (Tox21)
Active and inactive are the calls of the source. Unless noted, calls come from the whole dose curve.

molecular target: Gonadotropin-releasing hormone receptor (Homo sapiens) (UniProt P30968); assay: Human gonadotropin-releasing hormone receptor (GnRHR) small molecule agonists, calcium flux assay in GnRHR-HEK293 cells (AID 1920063); details: calcium flux fluorescence, agonist mode; series mostly up to 57.6 µM; activity change: at the top concentration; note: nearly all actives have a fitted effect of over 35% in size
Sequence (P30968 whole entry, looked up): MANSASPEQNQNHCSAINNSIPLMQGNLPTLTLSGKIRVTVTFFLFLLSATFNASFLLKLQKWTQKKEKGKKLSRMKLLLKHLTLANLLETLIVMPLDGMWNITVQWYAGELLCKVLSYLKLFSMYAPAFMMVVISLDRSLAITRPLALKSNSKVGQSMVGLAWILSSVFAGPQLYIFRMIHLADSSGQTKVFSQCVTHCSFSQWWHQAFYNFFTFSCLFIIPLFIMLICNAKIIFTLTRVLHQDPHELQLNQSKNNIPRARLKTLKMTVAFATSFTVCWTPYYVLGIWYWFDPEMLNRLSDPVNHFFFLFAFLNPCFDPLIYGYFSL
Summary of the method: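 Calcium flux, agonist mode, human GnRHR stably integrated in HEK293; dye 1 h at 37 C before compound; Ex/Em=480/540 kinetic read, 3 min; 15 concentrations, triplicate.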
% is set by controls: 0 for no effect and ±100 for the full control effect.

Row | Compound | activity change
1 | CC[N+](C)(CC)CCOC(=O)C1c2ccccc2Oc2ccccc21 | -0.193% [at 26.4 µM, active compounds read high] (inactive)
2 | C/C=C1/C(=O)C[C@H]2[C@@H]3CCC4=CC(=O)CC[C@]4(C)[C@H]3CC[C@]12C | 13.5% (inactive)
3 | O=C(NN1CCCC1)NS(=O)(=O)c1ccc(Cl)cc1 | 0.172% [at 26.4 µM, active compounds read high] (inactive)
4 | CCCNCCC | -0.123% (inactive)
5 | O=C1CC[C@@H](C(=O)O)N1 | -1.16% [at 26.4 µM, active compounds read high] (inactive)
6 | C1C2OC2C2C1C1CC2C2OC12 (stereo not given) | 2.04% (inactive)
7 | Cc1ccc(C#N)cc1 | -1.85% (inactive)
8 | CC[C@@]1(c2ccccc2)NC(=O)N(C)C1=O | 0.581% [at 26.4 µM, active compounds read high] (inactive)
9 | CC[C@H]1O[C@]2(CC[C@@H]1C)C[C@@H]1C[C@@H](C/C=C(\C)C[C@@H](C)/C=C/C=C3\CO[C@@H]4[C@H](O)C(C)=C[C@@H](C(=O)O1)[C@]34O)O2 | 7.16% (inactive)
10 | O=CNc1ccccc1 | -0.232% (inactive)
11 | FC(F)(Cl)C(F)(Cl)Cl | 1.09% (inactive)
12 | CCN(C(=O)N(CC)c1ccccc1)c1ccccc1 | 4.92% (inactive)
13 | CCCCCC/C=C/C=O | 0.287% (inactive)
14 | CCCCCCCCCCO[C@@H]1O[C@H](CO)[C@@H](O)[C@H](O)[C@H]1O | 6.26% (inactive)
15 | CC(C)COC(=O)CCCCC(=O)OCC(C)C | 5.21% (inactive)
16 | CCOc1ccc(NC(=O)CC(C)=O)cc1 | -0.247% (inactive)
17 | CCOC(=O)CC(=O)c1ccccc1 | -0.197% (inactive)
18 | NCCCC(N)(C(=O)O)C(F)F (stereo not given) | -1.17% [at 26.4 µM, active compounds read high] (inactive)
19 | Cc1ccccc1Br | -1.19% (inactive)
20 | CCCCCCCCS(=O)(=O)O | 0.0338% (inactive)

Row | Compound | activity change
21 | CCOC(=O)[C@@](C)(N)Cc1ccc(O)c(O)c1 | -1.12% [at 26.4 µM, active compounds read high] (inactive)
22 | CC1(C)SC(C)(C)SC(C)(C)S1 | 0.342% (inactive)
23 | NCCCCCCNCCCCCCN | 1.97% (inactive)
24 | CCN(CC)CCNC(C(=O)OCCC(C)C)c1ccccc1 (stereo not given) | 4.32% [at 26.4 µM, active compounds read high] (inactive)
25 | Oc1cc2ccccc2c2ccccc12 | -0.42% (inactive)
26 | CCCCCCC(C)Nc1ccc(Nc2ccccc2)cc1 (stereo not given) | -0.0776% (inactive)
27 | CCCCCCCCCCCCCOC(=O)CCSCCC(=O)OCCCCCCCCCCCCC | 1.53% [at 11.8 µM, active compounds read high] (inactive)
28 | CC(C)(C)C(=O)CCc1ccc(Cl)cc1 | -0.746% (inactive)
29 | CC(C)COC(=O)COc1ccc(Cl)cc1Cl | 1.15% (inactive)
30 | C=C(C)c1cccc(C(=C)C)c1 | -0.0012% (inactive)
31 | CC(C)(C)C1CCCCC1=O (stereo not given) | 2.42% (inactive)
32 | COC(=O)CC(=O)C(C)(C)C | 0% (inactive)
33 | CC(C)NCC(O)c1cc(O)cc(O)c1 (stereo not given) | 10.3% [at 26.4 µM, active compounds read high] (inactive)
34 | O=C=NCC1CCCC(CN=C=O)C1 (stereo not given) | 1.3% (inactive)
35 | NNc1nc(-c2ccccc2)cs1 | -1.91% (inactive)
36 | O=Cc1cc(O)ccc1Br | 6.98% (inactive)
37 | Cc1ccc(C)c([N+](=O)[O-])c1 | -0.625% (inactive)
38 | CCN(CC)C(=O)c1ccc(O)c(OC)c1 | 0.492% [at 26.4 µM, active compounds read high] (inactive)
39 | Cc1cccc(NC(=S)N(C)C)c1 | -0.0991% (inactive)
40 | COc1ccc(OC)c(Cl)c1 | -0.539% (inactive)

molecular target: KiSS-1 receptor (Homo sapiens) (UniProt Q969F8); assay: Human kisspeptin (KISS1R) small molecule agonists, calcium flux assay in KISS1R-HEK293 cells (AID 1920064; active = well fitted activation curve with a large enough effect in the repeat runs); details: KISS1R-HEK293, calcium flux fluorescence, agonist; series mostly up to 76.8 µM; activation: at the top concentration
Sequence (Q969F8 whole entry, looked up): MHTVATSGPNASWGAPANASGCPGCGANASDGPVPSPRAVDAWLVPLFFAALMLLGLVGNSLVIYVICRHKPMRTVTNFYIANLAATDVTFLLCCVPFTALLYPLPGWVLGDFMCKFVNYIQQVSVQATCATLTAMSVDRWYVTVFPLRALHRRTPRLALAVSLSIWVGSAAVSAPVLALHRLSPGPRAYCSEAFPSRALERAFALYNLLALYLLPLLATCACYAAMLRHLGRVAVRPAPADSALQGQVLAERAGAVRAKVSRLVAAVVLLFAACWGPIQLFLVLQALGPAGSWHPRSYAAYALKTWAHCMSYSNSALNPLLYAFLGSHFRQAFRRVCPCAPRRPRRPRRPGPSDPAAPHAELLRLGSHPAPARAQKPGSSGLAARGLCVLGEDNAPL
Summary of the method: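 Triplicate 15-concentration series were applied to dye-loaded human KISS1R HEK293 cells, and agonist-evoked calcium fluorescence was captured for 3 min.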

Row | Compound | activation
41 | CC[N+](C)(CC)CCOC(=O)C1c2ccccc2Oc2ccccc21 | 1.82% [at 35.3 µM] (inactive)
42 | C/C=C1/C(=O)C[C@H]2[C@@H]3CCC4=CC(=O)CC[C@]4(C)[C@H]3CC[C@]12C | 2.41% (inactive)
43 | O=C(NN1CCCC1)NS(=O)(=O)c1ccc(Cl)cc1 | -0.412% [at 35.3 µM] (inactive)
44 | CCCNCCC | 2.54% (inactive)
45 | O=C1CC[C@@H](C(=O)O)N1 | -0.0304% [at 35.3 µM] (inactive)
46 | C1C2OC2C2C1C1CC2C2OC12 (stereo not given) | -2.38% (inactive)
47 | Cc1ccc(C#N)cc1 | -1.22% (inactive)
48 | CC[C@@]1(c2ccccc2)NC(=O)N(C)C1=O | -1.67% [at 35.3 µM] (inactive)
49 | CC[C@H]1O[C@]2(CC[C@@H]1C)C[C@@H]1C[C@@H](C/C=C(\C)C[C@@H](C)/C=C/C=C3\CO[C@@H]4[C@H](O)C(C)=C[C@@H](C(=O)O1)[C@]34O)O2 | -0.269% (inactive)
50 | O=CNc1ccccc1 | 0.716% (inactive)
51 | FC(F)(Cl)C(F)(Cl)Cl | -0.703% (inactive)
52 | CCN(C(=O)N(CC)c1ccccc1)c1ccccc1 | -3.06% (inactive)
53 | CCCCCC/C=C/C=O | -1.64% (inactive)
54 | CCCCCCCCCCO[C@@H]1O[C@H](CO)[C@@H](O)[C@H](O)[C@H]1O | 1.16% (inactive)
55 | CC(C)COC(=O)CCCCC(=O)OCC(C)C | -0.262% (inactive)
56 | CCOc1ccc(NC(=O)CC(C)=O)cc1 | 0.139% (inactive)
57 | CCOC(=O)CC(=O)c1ccccc1 | -8.34% (inactive)
58 | NCCCC(N)(C(=O)O)C(F)F (stereo not given) | -0.0376% [at 35.3 µM] (inactive)
59 | Cc1ccccc1Br | -0.803% (inactive)
60 | CCCCCCCCS(=O)(=O)O | -0.839% (inactive)

Row | Compound | activation
61 | CCOC(=O)[C@@](C)(N)Cc1ccc(O)c(O)c1 | 17.4% [at 35.3 µM] (inactive)
62 | CC1(C)SC(C)(C)SC(C)(C)S1 | -1.73% (inactive)
63 | NCCCCCCNCCCCCCN | -1.91% (inactive)
64 | CCN(CC)CCNC(C(=O)OCCC(C)C)c1ccccc1 (stereo not given) | -0.209% [at 35.3 µM] (inactive)
65 | Oc1cc2ccccc2c2ccccc12 | 1.35% (inactive)
66 | CCCCCCC(C)Nc1ccc(Nc2ccccc2)cc1 (stereo not given) | 3.34% (inactive)
67 | CCCCCCCCCCCCCOC(=O)CCSCCC(=O)OCCCCCCCCCCCCC | 1.75% [at 15.8 µM] (inactive)
68 | CC(C)(C)C(=O)CCc1ccc(Cl)cc1 | -2.32% (inactive)
69 | CC(C)COC(=O)COc1ccc(Cl)cc1Cl | -1.7% (inactive)
70 | C=C(C)c1cccc(C(=C)C)c1 | 1.16% (inactive)
71 | CC(C)(C)C1CCCCC1=O (stereo not given) | -0.68% (inactive)
72 | COC(=O)CC(=O)C(C)(C)C | -0.441% (inactive)
73 | CC(C)NCC(O)c1cc(O)cc(O)c1 (stereo not given) | 10.5% [at 35.3 µM] (inactive)
74 | O=C=NCC1CCCC(CN=C=O)C1 (stereo not given) | 2.44% (inactive)
75 | NNc1nc(-c2ccccc2)cs1 | 4.55% (inactive)
76 | O=Cc1cc(O)ccc1Br | 4.66% (inactive)
77 | Cc1ccc(C)c([N+](=O)[O-])c1 | -0.508% (inactive)
78 | CCN(CC)C(=O)c1ccc(O)c(OC)c1 | -1.08% [at 35.3 µM] (inactive)
79 | Cc1cccc(NC(=S)N(C)C)c1 | 4.06% (inactive)
80 | COc1ccc(OC)c(Cl)c1 | -0.431% (inactive)
